The structures appear in SMILES notation. Screen size: about 59,000 compounds; about 6,200 (11%) were called active. Not shown: some 9% with an inconclusive outcome. Cut-off read from the data, not from the text of the source: active = max dye-equivalent concentration above about 10 nM; inconclusive = mostly about 1.1 nM to 9.6 nM; inactive = weaker than that. For the sample, actives were picked, then their nearest neighbours and some compounds at random.

This experiment in a line: qHTS Assay for Spectroscopic Profiling in 4-MU Spectral Region. Conditions: compound autofluorescence, 340/450 nm, 4-MU equivalents; stronger effect = higher value. In a few lines:
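Compounds in 100 mM Tris, pH 8.0, incubated 15 min at room temperature, then fluorescence read at 340 nm excitation/450 nm emission. Signal converted to 4-MU dye-equivalent concentration using an on-plate six-point 4-MU standard curve.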
In general terms: Quantitative high-throughput screening tests each substance at several concentrations.
As for `Cc1cc(C)c(C(=O)CN2C(=O)CCC2=O)cc1C`, the max dye-equivalent concentration result is “inactive”.

As to `O=c1[nH]c(-c2cccs2)nc2ccccc12`, the max dye-equivalent concentration result is “inactive”.

For the molecule `COc1ccc(CNc2ncncc2-c2ccccc2OC)c(OC)c1`, the max dye-equivalent concentration result was “inactive”.

As to `COc1cccc(Cn2c(=O)c(C)nc3cnc(Oc4ccccc4)nc32)c1`, the max dye-equivalent concentration result is “inactive”.

Regarding `COc1ccc(C(=O)OCC(=O)c2ccc(C)c(S(=O)(=O)N3CCOCC3)c2)cc1OC`, the max dye-equivalent concentration result was “inactive”.

On to `O=C1CC(Cc2ccccc2)C(=O)N1c1ccc(Cl)cn1` (stereo unspecified), for which the max dye-equivalent concentration entry was “inactive”.

As to `CC1(C)Cc2ccccc2-c2nc(CN3CCOCC3)[nH]c(=O)c21`, the max dye-equivalent concentration entry was “inactive”.

Take `COc1ccc(Cl)cc1NC(=O)C1CC(=O)N(c2ccc(F)cc2)C1` (stereo unspecified): the max dye-equivalent concentration entry is “inactive”.

In the case of `Cn1cc(-c2nc3cnc(N4CCNCC4)nc3n(CCc3ccccc3)c2=O)c2ccccc21`, the max dye-equivalent concentration result was “inactive”.

For the molecule `Cc1nnc2sc(-c3ccco3)nn12`, the max dye-equivalent concentration result is “inactive”.

For the molecule `Cc1cc(=O)[nH]c(SCC(=O)N2c3ccccc3CC2C)n1` (stereo unspecified), the max dye-equivalent concentration result is “inactive”.

For the molecule `O=C1CCCc2c1[nH]c1ccc(Br)cc21`, the max dye-equivalent concentration result was “inactive”.

On to `COCCn1c(=O)c(CCc2ccccc2)nc2cncnc21`, for which the max dye-equivalent concentration was 83 nM (active).

As for `CC(=O)Nc1cccc(Oc2cc(C#N)c(C#N)cc2N2CCOCC2)c1`, the max dye-equivalent concentration result is “inactive”.

Consider `O/N=C(\c1ccc2c(c1)OCCO2)C1CCCCC1`, for which the max dye-equivalent concentration entry was “inactive”.

As to `O=C(Nc1cccc(F)c1)N1CC2(CCN(C(=O)c3csnn3)CC2)C1`, the max dye-equivalent concentration entry is “inactive”.

As to `O=C(c1ccco1)N1CCC[C@@]2(CCN(c3ccccc3)C2)C1`, the max dye-equivalent concentration result is “inactive”.

As to `O=C1NC(c2ccncc2)Nc2sc3c(c21)CCCC3` (stereo unspecified), the max dye-equivalent concentration was 59 nM (active).

In the case of `c1ccc(-c2nnc3n2NC(c2ccc4c(c2)OCO4)S3)cc1` (stereo unspecified), the max dye-equivalent concentration result is “inactive”.

`CCn1c(CSc2nncn2-c2ccc(OC)cc2)nc2cc(S(=O)(=O)N(C)C)ccc21`: the max dye-equivalent concentration result was “inactive”.

On to `CCc1nnc(NC(=O)c2nc3nccc(C)n3n2)s1`, for which the max dye-equivalent concentration result was “inactive”.

For `COc1ccc2[nH]c(=O)c(CN(Cc3nnnn3CCc3ccccc3)CC3CCCO3)cc2c1` (stereo unspecified), the max dye-equivalent concentration is 360 nM (active).

Take `N#C/C=C1\Sc2ccccc2C(=O)N1CC(=O)N1CCN(S(=O)(=O)c2ccccc2)CC1`: the max dye-equivalent concentration was 18 nM (active).

Take `CCC(=O)Nc1cccc(NC(=O)CSc2nnc(-c3ccc(NS(C)(=O)=O)cc3)n2C)c1`: the max dye-equivalent concentration entry was “inactive”.

As for `CCS(=O)(=O)N1CCC(C(=O)N2CCN(c3ccccc3)CC2)CC1`, the max dye-equivalent concentration result is “inactive”.

As for `O=C(CSC1=Nc2ccccc2C2=NC(c3ccccc3)C(=O)N12)NCC1CCCO1` (stereo unspecified), the max dye-equivalent concentration is 750 nM (active).

For the molecule `c1ccc(CCN2CCN=C2Cc2ccccc2)cc1`, the max dye-equivalent concentration result was “inactive”.

For the molecule `O=C(O)c1ccc(NC(=O)c2cccs2)cc1`, the max dye-equivalent concentration result was “inactive”.

In the case of `COc1ccc(-c2nc3n(c2Br)CCC3)cc1`, the max dye-equivalent concentration entry was “inactive”.

Consider `COc1ncnc2c1N=C1CC(C)(C)CC(N)=C1S2`, for which the max dye-equivalent concentration result is “inactive”.

Consider `CCOC(=O)c1oc2ccccc2c1NC(=O)c1cccs1`, for which the max dye-equivalent concentration was 18 nM (active).

`c1ccc2c(Nc3ccncc3)nc(-c3ccc4c(c3)OCO4)nc2c1`: the max dye-equivalent concentration was 19 nM (active).

Turning to `CC(=O)OCc1cc(=O)n(C)c(=O)n1C`, the max dye-equivalent concentration result is “inactive”.

Turning to `CC(C)N(C(=O)COC(=O)c1ccccc1C(=O)N1CCN(c2ccc(F)cc2)CC1)C(C)C`, the max dye-equivalent concentration entry is “inactive”.

Regarding `C=CCn1c(N)c(S(=O)(=O)c2cccs2)c2nc3ccccc3nc21`, the max dye-equivalent concentration was 3700 nM (active).

For the molecule `COc1ccccc1CNc1nc(-c2c(C)noc2C)nc2ccccc12`, the max dye-equivalent concentration result is “inactive”.

`Cc1c(NC(=O)c2coc(=O)c(Br)c2)c(=O)n(-c2ccccc2)n1C`: the max dye-equivalent concentration is 190 nM (active).

For `Fc1ccc2[nH]c3c(N4CCSCC4)ncnc3c2c1`, the max dye-equivalent concentration was 47 nM (active).

For the molecule `CCCOc1ccccc1-c1nc(SCCC(=O)O)n[nH]1`, the max dye-equivalent concentration entry is “inactive”.

As for `CC(=O)N1CCC(C(=O)Nc2nc(-c3ccccc3)ns2)CC1`, the max dye-equivalent concentration is 1800 nM (active).

`CC(C)COC(=O)c1ccc(NC(=O)C2C3C=CC(C3)C2C(=O)O)cc1` (stereo unspecified): the max dye-equivalent concentration result is “inactive”.

Take `O=c1[nH]c(CSc2ncc(-c3ccc(F)cc3)n2Cc2ccco2)nc2ccccc12`: the max dye-equivalent concentration entry is “inactive”.

For the molecule `O=C(CCC(=O)c1cccs1)NCc1ccccc1`, the max dye-equivalent concentration entry was “inactive”.

With `O=C(O)c1cscn1`, the max dye-equivalent concentration result is “inactive”.

As to `COC(=O)c1sc(=S)n(-c2ccccc2)c1N`, the max dye-equivalent concentration result was “inactive”.

With `CCOc1ccc(NC(=O)Nc2ccc(N(C)C(C)=O)cc2)cc1`, the max dye-equivalent concentration entry was “inactive”.

As to `COc1ccccc1NC(=O)CSc1nc2sc(C)c(C)c2c(=O)n1Cc1ccco1`, the max dye-equivalent concentration entry is “inactive”.

In the case of `Cc1nc(CNS(=O)(=O)c2cccnc2)cs1`, the max dye-equivalent concentration result is “inactive”.

Take `CCN(CC)C(=O)c1sc(NC(=O)c2ccco2)c(C#N)c1C`: the max dye-equivalent concentration result is “inactive”.

For `O=C(COC(=O)CCC(=O)c1cccs1)NCc1ccco1`, the max dye-equivalent concentration result is “inactive”.

`COc1ccc(-c2ccnc(SCC(=O)N3CCOCC3)n2)cc1`: the max dye-equivalent concentration was 110 nM (active).

`COCCNc1ncnc2ccc(-c3cccnc3)cc12`: the max dye-equivalent concentration entry is “inactive”.

Consider `CN(C(=O)c1ccccn1)c1nnc(-c2ccccn2)s1`, for which the max dye-equivalent concentration entry is “inactive”.

For `Cn1c(Cc2csc(N)n2)nnc1SC/C=C/c1ccccc1`, the max dye-equivalent concentration entry is “inactive”.

Regarding `CC(C)n1c(SCC(=O)Nc2ccccc2N2CCCCC2)nc2c1c(=O)n(C)c(=O)n2C`, the max dye-equivalent concentration result was “inactive”.

As to `CN(C)C(=O)/N=N\C(=O)N(C)C`, the max dye-equivalent concentration result was “inactive”.

On to `Cc1ccc(C(=O)Nc2nnc(-c3cccs3)s2)cc1C`, for which the max dye-equivalent concentration is 73 nM (active).

Regarding `CS(=O)(=O)N(Cc1nc2sc3c(c2c(=O)[nH]1)CCCC3)C1CCCCC1`, the max dye-equivalent concentration was 34 nM (active).

In the case of `Cc1ccc2cc(C#N)c(SCC(=O)NCC3CCCO3)nc2c1C` (stereo unspecified), the max dye-equivalent concentration entry is “inactive”.

For `O=C(CNS(=O)(=O)c1cccc(C(F)(F)F)c1)Nc1ccccc1F`, the max dye-equivalent concentration entry was “inactive”.

With `CCN1C(=O)/C(=C\N2CCN(c3cccc(Cl)c3)CC2)SC1=S`, the max dye-equivalent concentration result was “inactive”.

Turning to `CCOC(=O)c1csc(NC(=O)c2ccc(S(=O)(=O)N3CCCC3)cc2)n1`, the max dye-equivalent concentration result was “inactive”.

For the molecule `CN1CCN(C(=O)c2ccc(NS(=O)(=O)c3ccccc3)cc2)CC1`, the max dye-equivalent concentration entry was “inactive”.

Consider `Cc1cc(C)c2nc(SCCC#N)nc(C)c2c1`, for which the max dye-equivalent concentration entry was “inactive”.

Turning to `CCCOP(=O)(c1ccc(N(C)C)cc1)C(O)c1cc(OC)c(OC)c(OC)c1` (stereo unspecified), the max dye-equivalent concentration entry is “inactive”.

Regarding `Cc1cnc(CNc2ncncc2-c2ccccc2Cl)cn1`, the max dye-equivalent concentration entry was “inactive”.

Consider `CCOc1ccc2[nH]c(=O)c(CN(Cc3nnnn3CCc3ccccc3)CC3CCCO3)cc2c1` (stereo unspecified), for which the max dye-equivalent concentration was 76 nM (active).

As for `Cn1nnc2cc(C(=O)NCCC3=CCCCC3)ccc21`, the max dye-equivalent concentration entry is “inactive”.

As for `CC(Sc1nc2ccccc2c(=O)n1Cc1ccco1)C(=O)c1ccccc1` (stereo unspecified), the max dye-equivalent concentration result was “inactive”.

On to `Cc1cc(C)cc(N(C(C)C(=O)Nc2c(C)n(C)n(-c3ccccc3)c2=O)S(C)(=O)=O)c1` (stereo unspecified), for which the max dye-equivalent concentration result was “inactive”.

Take `O=C(NCc1ccccn1)Nc1ccc(F)cc1`: the max dye-equivalent concentration result is “inactive”.

Regarding `COC(=O)c1ccc2c(c1)S(=O)(=O)NC(=NCCCN1CCOCC1)S2`, the max dye-equivalent concentration entry is “inactive”.

For `CCOC(=O)N1CCN(CC(=O)n2c(C)c(C)c3ccccc32)CC1`, the max dye-equivalent concentration result is “inactive”.

With `CCc1c(C)c2c(C)[nH]nc2oc1=O`, the max dye-equivalent concentration entry was “inactive”.

Take `O=C(Cn1cnc2c(cnn2-c2ccccc2)c1=O)NCc1ccccc1`: the max dye-equivalent concentration entry was “inactive”.

Take `CCCN1CC=C2C(C#N)=C(N)C(C#N)(C#N)C(c3cc(OC)ccc3OC)C2C1` (stereo unspecified): the max dye-equivalent concentration is 120 nM (active).

In the case of `Cc1noc(COc2ccccc2OCC(O)CNC(C)(C)C)n1` (stereo unspecified), the max dye-equivalent concentration result was “inactive”.

Regarding `O=C(NC(c1ccccc1)c1ccccc1)N1CCN(CCO)CC1`, the max dye-equivalent concentration entry was “inactive”.

For the molecule `Fc1cc(F)c2nc(N3CCOCC3)sc2c1`, the max dye-equivalent concentration result is “inactive”.

Take `O=C(O)C1CCN(c2ncnc3ccc(-c4ccccc4C(F)(F)F)cc23)CC1`: the max dye-equivalent concentration result is “inactive”.

As for `CCOc1ccc2[nH]c(=O)c(CN(Cc3nnnn3Cc3ccccc3)CC3CCCO3)cc2c1` (stereo unspecified), the max dye-equivalent concentration was 120 nM (active).

With `COC(=O)c1sc(NC(=O)c2ccc(OC)cc2OC)nc1C`, the max dye-equivalent concentration entry is “inactive”.

Take `CCOC(=O)Cn1c(SC)nc2sc3c(c2c1=O)CC(C)(C)OC3`: the max dye-equivalent concentration entry was “inactive”.

As for `CCN(CC)C(=O)CSc1nnc(-c2cnccn2)n1-c1ccc(C)cc1`, the max dye-equivalent concentration entry is “inactive”.

Turning to `Cc1cccc(N)c1SC1CCCCC1O` (stereo unspecified), the max dye-equivalent concentration result was “inactive”.

With `Cc1ccc(C(=O)NCC2CCCO2)o1` (stereo unspecified), the max dye-equivalent concentration entry is “inactive”.

For the origin of these results see PubChem BioAssay AID589 (National Center for Advancing Translational Sciences (NCATS), 2007).
